# Structures can show the parent of a compound that is named as a salt.
# System: HepG2-TUBA1B-RELA
# Test: lowest phenotypically active concentration; higher = less potent
# Conditions: treatment time: 24 h
# Outline: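 Fifteen reporter lines derived from A549, HepG2 and WPMY1 cells by gene editing, carrying BFP for segmentation plus GFP and RFP/FusionRed markers, were exposed to 0.3, 1, 3 or 9 µM for 24 h in four wells each and imaged live. Live-cell features from each well were normalised to solvent control wells. A well set counted as deviating when ≥3 of 4 wells lay beyond the 95th percentile of control Euclidean distances, and as reproducible when the median replicate Pearson correlation exceeded the 95th percentile of non-replicates. Phenotypic activity was assigned only when both criteria were met.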
row,SMILES,lowest phenotypically active concentration [µM]
1,COc1cc2c(c(OC)c1OC)-c1ccc(O)c(=O)cc1[C@@H](N)CC2 [Trimethylcolchicinic acid],9
2,C[C@@]1(CO)[C@H](O)CC[C@@]2(C)[C@H]1CC[C@H]1C[C@@H]3C[C@@]12CC[C@]3(O)CO [Aphidicolin],≤ 0.3
3,COC(=O)[C@@]1(O)C[C@H]2O[C@]1(C)n1c3ccccc3c3c4c(c5c6ccccc6n2c5c31)C(=O)NC4,≤ 0.3
4,COc1ccc(N(C(=O)Oc2c(C)cccc2C)c2ccnc(Nc3ccc(N4CCN(C)CC4)cc3)n2)c(OC)c1,≤ 0.3
5,CC[C@@H]1C=CC=CC[C@H](C)[C@@H](O)[C@](C)(O)C(=O)[C@H](C)[C@@H](O)[C@H](C)C(=O)[C@H](C)[C@@H](O)[C@H](C)C=CC(=O)O[C@H]2[C@@H](C)[C@@H](CC1)O[C@@]1(CC[C@@H](C)[C@@H](C[C@H](C)O)O1)[C@@H]2C [Oligomycin A],≤ 0.3
6,CC(C)[C@@]1(NC(=O)[C@@H]2C[C@@H]3c4cccc5[nH]cc(c45)C[C@H]3N(C)C2)O[C@@]2(O)[C@@H]3CCCN3C(=O)[C@H](Cc3ccccc3)N2C1=O [Dihydroergocristine mesylate],3
7,O=c1[nH]c2ccccc2n1C1CCN(CCCC(c2ccc(F)cc2)c2ccc(F)cc2)CC1 [pimozide],3
8,C[C@]12CC[C@H]3[C@@H](CC[C@]4(O)C[C@@H](O)CC[C@]34C=O)[C@@]1(O)CC[C@@H]2C1=CC(=O)OC1 [Strophanthidin],≤ 0.3
9,C=C1[C@@H](O)C2C=CC[C@H](C)C(=O)[C@](C)(O)C=C[C@@H](OC(C)=O)[C@]23C(=O)N[C@H](Cc2ccccc2)[C@@H]3[C@@H]1C (some centres not stated) [Cytochalasin D],≤ 0.3
10,COc1ccc(C[C@H]2NC[C@H](O)[C@H]2OC(C)=O)cc1 [Anisomycin],≤ 0.3
11,C[C@@H]1CC[C@H]2[C@@H](C)C(=O)O[C@@H]3O[C@@]4(C)CC[C@@H]1[C@]32OO4 [Artemisinin],≤ 0.3
12,Cc1sc2c(c1C)C(c1ccc(Cl)cc1)=N[C@@H](CC(=O)OC(C)(C)C)c1nnc(C)n1-2,≤ 0.3
13,CN1C[C@H](C(=O)N[C@]2(C)O[C@@]3(O)[C@@H]4CCCN4C(=O)[C@H](Cc4ccccc4)N3C2=O)C[C@@H]2c3cccc4[nH]cc(c34)C[C@H]21.CN1C[C@H](C(=O)N[C@]2(C)O[C@@]3(O)[C@@H]4CCCN4C(=O)[C@H](Cc4ccccc4)N3C2=O)C[C@@H]2c3cccc4[nH]cc(c34)C[C@H]21 [dihydroergotamine],9
14,C[C@@]12C(=O)OC(=O)[C@]1(C)[C@H]1CC[C@@H]2O1 [Cantharidin],3
15,COc1cc2c(c(OC)c1OC)-c1ccc(OC)c(=O)cc1[C@@H](NC(C)=O)CC2 [colchicine],≤ 0.3
16,N#CC(C#N)=NNc1cccc(Cl)c1,9
17,CCN1CCN(C(=O)Cc2ccc(Nc3ncc(F)c(Nc4ccc(C(=O)Nc5ccccc5Cl)cc4)n3)cc2)CC1,≤ 0.3
18,O=C(NCCN1CCC2(CC1)C(=O)NCN2c1cccc(F)c1)c1ccc(F)c(F)c1 [ML 298 hydrochloride],9
19,CCn1cnc2c(Nc3cccc(Cl)c3)nc(N[C@H]3CCCC[C@H]3N)nc21,1
20,O=C(Nc1ccncc1)C(=O)c1cn(Cc2ccc(Cl)cc2)c2ccccc12 [Indibulin],1
21,CC[C@@H](C(=O)[C@@H](C)[C@@H](O)[C@H](C)[C@@H]1O[C@@H]([C@@H](CC)C(=O)O)CC[C@@H]1C)[C@H]1O[C@]2(C=C[C@@H](O)[C@]3(CC[C@@](C)([C@H]4CC[C@](O)(CC)[C@H](C)O4)O3)O2)[C@H](C)C[C@@H]1C [Salinomycin Sodium],≤ 0.3
22,CN1C[C@H](C(=O)N[C@]2(C)O[C@@]3(O)[C@@H]4CCCN4C(=O)[C@H](Cc4ccccc4)N3C2=O)C=C2c3cccc4[nH]cc(c34)C[C@H]21 [ergotamine],9
23,C[C@H](CCC(=O)O)C[C@H](C)C[C@H](C)C(=O)/C=C(\O)[C@H](C)C[C@H](C)C/C=C/[C@@H](C)[C@@H](O)[C@@H](C)[C@@H](O)C[C@@H]1CC[C@@](C)([C@H]2CC[C@@](C)([C@@H](C)O)O2)O1 [Ionomycin free acid],9
24,N#CC(C#N)=NNc1ccc(OC(F)(F)F)cc1,9
25,COC1=CC(C)=C[C@@H](C)[C@@H](O)[C@@H](C)CC(C)=CC=C[C@H](OC)[C@@H]([C@@H](C)[C@@H](O)[C@H](C)[C@@]2(O)C[C@@H](O)[C@H](C)[C@@H](C(C)C)O2)OC1=O [Bafilomycin A1],3
26,COc1cc([C@@H]2c3cc4c(cc3[C@H](O)[C@H]3COC(=O)[C@H]23)OCO4)cc(OC)c1OC [Podophyllotoxin],≤ 0.3
27,CC[C@]12C=CCN3CC[C@]4(C(=C(C(=O)OC)C1)Nc1ccccc14)[C@@H]32 [Tabersonine dichlorhydrate],9

# Source: the supplement of paper PMC7411054
